Assay results reported in the supplement of paper PMC10477191.
± gives the standard deviation of the averaged measurements.

What follows are molecules tested on Drosophila virilis antennal basiconic sensillum AB1 (assay: odor-evoked OSN spike response (post minus pre-stimulus); higher = stronger neuronal excitation). Conditions: odor dilution: 10^-4.
Description: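 Single sensillum recordings from antennal basiconic sensilla of D. virilis. A 500 ms pulse of odorant (10^-4 in mineral oil or DMSO) was delivered; the response is the change in spike frequency between the 1 s pre- and post-stimulus windows (spikes/s).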

| SMILES | odor-evoked OSN spike response |
| --- | --- |
| CC(C)=O [acetone] | 73.5 ± 24 spikes/s |
